Measured values from PubChem BioAssay AID1776 (NMMLSC, 2009).
The campaign covered roughly 190,000 compounds. About 490 (0.26%) were called active. Rule as the data show it: active = fluorescence above about 89; inactive = the rest. Many of the other results were omitted from the sample, so actives are more common in it than they were.

Experiment: compound fluorescence on glutathione beads, profiling panel, artefact control, biophysical, 488/530 nm, flow cytometry (AID 1776);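 also: glutathione beads carrying GST-tagged Bcl family fusion proteins plus one bare bead set; values are compound well signal with DMSO vehicle wells as background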
Settings: GSH beads flow cytometry, compound fluorescence 488/530 nm; at 10 µM; stronger effect = higher value
For `O=C(COC(=O)CCCSc1nc2ccccc2[nH]1)Nc1ccc(Oc2ccccc2)cc1`, the fluorescence (KMESF) was 11 (inactive). In the case of `CC(=O)Cc1nsc(NC(=O)c2ccc(Cl)cc2Cl)n1`, the fluorescence (KMESF) was 10 (inactive). With `CCN1C(=O)/C(=c2\s/c(=C3\Sc4ccccc4N3C)c(=O)n2C)N(C)C1=S` the fluorescence (KMESF) was 15 (inactive). For `COc1ccc(C)cc1S(=O)(=O)N(CC(=O)Nc1cccc([N+](=O)[O-])c1)c1ccc(C)cc1`, the fluorescence (KMESF) was 11 (inactive). For `CCCCCC(=O)Nc1ccc(S(=O)(=O)Nc2ccc(Cl)nn2)cc1`, the fluorescence (KMESF) was 11 (inactive). In the case of `CC1(C)CC(=O)C(N=Nc2ccc(S(=O)(=O)N3CCCCCC3)cc2)=C(O)C1`, the fluorescence (KMESF) was 11 (inactive). In the case of `O=C1N/C(=C/c2cccs2)C(=O)N1Cc1ccc(F)cc1`, the fluorescence (KMESF) was 18 (inactive). In the case of `COc1ccccc1OCCC(=O)OCC(=O)NC(=O)NC(C)(C)C`, the fluorescence (KMESF) was 260 (active). In the case of `CC(C)(C)NC(=O)CN1CCC(NC(=O)C23CC4CC(CC(C4)C2)C3)CC1`, the fluorescence (KMESF) was 20 (inactive). For `COc1cc(-c2cc(C(=O)OCC(=O)Nc3ccc4c(c3)OCO4)c3ccccc3n2)cc(OC)c1OC`, the fluorescence (KMESF) was 4 (inactive). For `OCC(CO)(CO)NCc1ccc(-c2ccccc2)cc1`, the fluorescence (KMESF) was 236 (active). For `COc1ccccc1CNC(=O)CN1CCC(n2cnc3cc(F)ccc32)CC1`, the fluorescence (KMESF) was 10 (inactive). In the case of `Cc1c(Cl)cccc1NC(=O)CC1SC(=NCC2CCCO2)NC1=O` (stereo not given), the fluorescence (KMESF) was 20 (inactive). For `COC(=O)C1NN=C(C(=O)c2ccc(Br)cc2)C1c1cccc(Br)c1` (stereo not given), the fluorescence (KMESF) was 10 (inactive). For `S=C(Nc1cccc(Br)c1)N1CCn2cccc2C1c1cccnc1` (stereo not given), the fluorescence (KMESF) was 15 (inactive). With `CCN(c1ccccc1)S(=O)(=O)c1ccc(N)cc1` the fluorescence (KMESF) was 14 (inactive). For `CCc1cccc(CC)c1NC(=O)COc1ccccc1C(=O)c1cc(C#N)c(=O)n(C2CCCCC2)c1`, the fluorescence (KMESF) was 18 (inactive). In the case of `CCOC(=O)CSc1ccccn1`, the fluorescence (KMESF) was 16 (inactive). With `CCc1ccc(CN2C(=O)c3ccccc3C2C(=O)NCC2CCCO2)cc1` (stereo not given) the fluorescence (KMESF) was 14 (inactive). In the case of `CC(C)(C)NC(=O)CN(C(=O)c1csnn1)c1ccccc1-c1ccccc1`, the fluorescence (KMESF) was 14 (inactive). In the case of `Cc1ccc(Cl)cc1NC(=O)COC(=O)CC(C)(C)C`, the fluorescence (KMESF) was 12 (inactive). For `CCOC(=O)Cc1csc(NC(NC(=O)OCC)(C(F)(F)F)C(F)(F)F)n1`, the fluorescence (KMESF) was 269 (active). With `COc1cc([N+](=O)[O-])ccc1NC(=O)CN1CCCC1` the fluorescence (KMESF) was 10 (inactive). In the case of `CC(C)C1C2=C(CC(C)(C)CC2=O)ON1c1ccccc1` (stereo not given), the fluorescence (KMESF) was 52 (inactive). With `Cc1ccc2c(Cl)c(C(=O)Nc3nn[nH]n3)sc2c1` the fluorescence (KMESF) was 15 (inactive). In the case of `COc1ccc(CN2C(=O)CC(Cc3ccc(C)cc3)C2=O)cc1OC` (stereo not given), the fluorescence (KMESF) was 10 (inactive). In the case of `CC1(C)CC(=O)NC=C(c2ccccc2)C1`, the fluorescence (KMESF) was 272 (active). For `CCCC(CCC(=O)OC)(C(=O)OCC)c1csc(N)n1` (stereo not given), the fluorescence (KMESF) was 262 (active). For `CCc1nnc(NC(=O)c2nc3nccc(C)n3n2)s1`, the fluorescence (KMESF) was 259 (active). For `O=C(CSc1nnnn1-c1ccc(O)cc1)N1N=C(c2ccc3ccccc3c2)CC1c1ccccc1` (stereo not given), the fluorescence (KMESF) was 16 (inactive). In the case of `CCOC(=O)CSc1nccc(N(C)C)c1C#N`, the fluorescence (KMESF) was 281 (active). With `Cc1ccc(-c2cc(C(=O)N/N=C/C=C/c3ccccc3)n[nH]2)o1` the fluorescence (KMESF) was 7 (inactive). For `O=c1[nH]c(-c2ccccc2)c(-c2ccccc2)[nH]1`, the fluorescence (KMESF) was 20 (inactive). For `O=c1c([N+](=O)[O-])cccn1Cc1ccc(F)cc1Cl`, the fluorescence (KMESF) was 14 (inactive). For `CC(Oc1ccccc1)C(=O)NN1Cc2ccccc2C1=N` (stereo not given), the fluorescence (KMESF) was 9 (inactive). With `O=C(c1cnn(-c2ccc(Cl)cc2)c1)c1ccccc1O` the fluorescence (KMESF) was 11 (inactive). With `COc1ccccc1-n1c(=S)[nH]c2c(sc(=S)n2-c2ccc(C)cc2C)c1=O` the fluorescence (KMESF) was 25 (inactive). In the case of `COc1ccc(CCNC(=O)CCn2c(=O)c3ccccc3n(CC(=O)NCC3CCCO3)c2=O)cc1OC` (stereo not given), the fluorescence (KMESF) was 70 (inactive). For `CCOC(=O)CNc1nc(Cl)nc(Nc2ccccc2)n1`, the fluorescence (KMESF) was 10 (inactive). For `COC(=O)CC1=NN(c2nc(C)cc(C)n2)C(=O)C1`, the fluorescence (KMESF) was 14 (inactive). In the case of `Cc1cc(NC(=O)CN2C(=O)NC(CCc3ccccc3)C2=O)no1` (stereo not given), the fluorescence (KMESF) was 13 (inactive). With `COc1ccc(/C=C2/SC(=O)N(CCCCCC(=O)Nc3ccccc3C(=O)O)C2=S)cc1` the fluorescence (KMESF) was 9 (inactive). For `COc1cc(NC(=O)c2ccccc2NS(=O)(=O)c2ccc(Cl)s2)cc(OC)c1`, the fluorescence (KMESF) was 9 (inactive). With `CCCCN1C(=S)NC[C@@H]1C(C)CC` (stereo not given in full) the fluorescence (KMESF) was 20 (inactive). For `CCOC(=O)c1sc(NC(=O)CSc2nc3c(c(=O)n2-c2ccccc2)SCC3)c(C(=O)OCC)c1C`, the fluorescence (KMESF) was 16 (inactive). In the case of `Cc1ccccc1OCC(O)CN1CCN(c2ccccn2)CC1` (stereo not given), the fluorescence (KMESF) was 9 (inactive). In the case of `Cc1ccccc1-n1nnnc1SCCCC(=O)c1ccc(F)cc1`, the fluorescence (KMESF) was 11 (inactive). With `Cc1cc(=O)[nH]c(SCc2cccc(F)c2)n1` the fluorescence (KMESF) was 31 (inactive). For `NS(=O)(=O)c1ccc(NC(=S)NC(=O)c2cccc(Br)c2)cc1`, the fluorescence (KMESF) was 19 (inactive). For `COc1ccc(NC(=O)Cn2c(=O)n(Cc3ccco3)c(=O)c3ccccc32)cc1`, the fluorescence (KMESF) was 17 (inactive). With `Cc1cccc(-n2cc(CN3CCN(C(=O)c4ncn[nH]4)CC3)c(-c3cccc(F)c3)n2)c1` the fluorescence (KMESF) was 12 (inactive). In the case of `Cn1nccc1CNC(=O)c1ccnn1C`, the fluorescence (KMESF) was 9 (inactive). In the case of `CCCCN(C(=O)/C=C/c1ccco1)c1c(N)n(CC(C)C)c(=O)[nH]c1=O`, the fluorescence (KMESF) was 9 (inactive). For `C/C(=N/NC(=S)Nc1ccccc1)c1ccc2c(c1)OCO2`, the fluorescence (KMESF) was 5 (inactive). With `O=c1c2c(nc3n1CCCCC3)sc1c(O)cccc12` the fluorescence (KMESF) was 8 (inactive). For `CCOc1ccc(NC(=O)NNC(=O)c2ccc(Cl)cc2Cl)cc1`, the fluorescence (KMESF) was 21 (inactive). For `COCCCNc1nc2c(-c3cccc(C(F)(F)F)c3)nnn2c2ccccc12`, the fluorescence (KMESF) was 16 (inactive). For `CN(C)c1ccnc2sc(C(=O)c3ccccc3)c(N)c12`, the fluorescence (KMESF) was 7 (inactive). In the case of `CC[C@H]1OC(=O)[C@H](C)[C@@H](O[C@H]2C[C@@](C)(OC)[C@@H](O)[C@H](C)O2)[C@H](C)[C@@H](O[C@@H]2O[C@H](C)C[C@H](N(C)C)[C@H]2O)[C@](C)(O)C[C@@H](C)[C@@H]2N[C@@H](COCCOC)O[C@H]([C@H]2C)[C@]1(C)O`, the fluorescence (KMESF) was 22 (inactive). For `CCOC(=O)CNC(=O)CSc1nnnn1-c1cc(C)ccc1C`, the fluorescence (KMESF) was 33 (inactive). With `CC(C)CC(=O)NC(=S)Nc1ccc(F)cc1F` the fluorescence (KMESF) was 10 (inactive). In the case of `Cc1ccc(C(=O)NN(CCC#N)C2=NS(=O)(=O)c3ccccc32)cc1`, the fluorescence (KMESF) was 20 (inactive). In the case of `COc1ccc(C(=O)NNc2cc(C)nc(NNC(=O)c3ccc(OC)cc3)n2)cc1`, the fluorescence (KMESF) was 11 (inactive). For `Cc1cc(C)nc(NNC2=CC(=O)CC(C)(C)C2)n1`, the fluorescence (KMESF) was 16 (inactive). With `O=C(CC1Nc2ccccc2NC1=O)Nc1ccccc1NC(=O)CC1Nc2ccccc2NC1=O` (stereo not given) the fluorescence (KMESF) was 13 (inactive). In the case of `OC(COc1cccc2ccccc12)CN1CCN(c2ccccn2)CC1` (stereo not given), the fluorescence (KMESF) was 265 (active). In the case of `CCOC(=O)C1(Cc2cccc(OC)c2)CCN(Cc2csc(C(C)=O)c2)CC1`, the fluorescence (KMESF) was 17 (inactive). In the case of `Cc1ccc(C(=O)O)cc1NC(=O)c1ccc(Cn2nc(C)c(Cl)c2C)o1`, the fluorescence (KMESF) was 15 (inactive). In the case of `Cc1cc(=O)[nH]c(SCc2cc(Cl)ccc2OC(F)F)n1`, the fluorescence (KMESF) was 270 (active). With `Cc1ccccc1Nc1nc(N)nc(CSc2ccccc2)n1` the fluorescence (KMESF) was 11 (inactive). For `O=C(Cc1c(F)cccc1Cl)Nc1ncc([N+](=O)[O-])s1`, the fluorescence (KMESF) was 18 (inactive). For `O=C(COc1ccc(NC(=O)c2ccccc2[N+](=O)[O-])cc1)c1ccc(F)cc1`, the fluorescence (KMESF) was 23 (inactive). With `CCN(CC)Cc1nc2sc(C)c(C)c2c(=O)[nH]1` the fluorescence (KMESF) was 11 (inactive). With `O=C(NCC1CCCCC1)c1cc(S(=O)(=O)N2CCCCC2)ccc1N1CCOCC1` the fluorescence (KMESF) was 10 (inactive). For `COc1cc(NC(=O)c2cc([N+](=O)[O-])ccc2Br)ccc1NC(=O)c1ccco1`, the fluorescence (KMESF) was 8 (inactive). In the case of `Cc1cc(C)cc(C(=O)NC2C(=O)N3C(C(=O)O)=C(CSc4nnc(C)s4)CSC23)c1` (stereo not given), the fluorescence (KMESF) was 12 (inactive). In the case of `CCCCC(NC(=O)c1cccc(Br)c1)C(=O)O` (stereo not given), the fluorescence (KMESF) was 10 (inactive). For `CC/C(Cc1ccccc1)=N/NC(=O)CCn1nnc2ccccc21`, the fluorescence (KMESF) was 12 (inactive). With `CC1CCCCC1NC(=O)CN1CCC(O)(c2ccc3c(c2)OCO3)CC1` (stereo not given) the fluorescence (KMESF) was 15 (inactive). In the case of `COCCSc1nnc(NC(=O)c2cc(OC)c(OC)cc2[N+](=O)[O-])s1`, the fluorescence (KMESF) was 21 (inactive). With `O=C(CC12CC3CC(CC(C3)C1)C2)NCc1ccco1` the fluorescence (KMESF) was 15 (inactive). With `CCCCC(NS(=O)(=O)c1ccc(C)cc1)C(=O)Oc1ccc2c3c(c(=O)oc2c1)CCC3` (stereo not given) the fluorescence (KMESF) was 11 (inactive). For `Cc1cccc(OCC(O)CN2CCN(CCN3C(=O)c4cccc5cccc(c45)C3=O)CC2)c1C` (stereo not given), the fluorescence (KMESF) was 13 (inactive). With `CC(C)c1nc(CNC(=O)CC2C(=O)NCCN2Cc2ccoc2)cs1` (stereo not given) the fluorescence (KMESF) was 15 (inactive). For `CCO/C=C1\C(=O)N(c2ccc(OCC)cc2)C(=O)c2ccccc21`, the fluorescence (KMESF) was 14 (inactive). In the case of `CCOC(=O)Cc1csc(NC(=O)C(C)(C)C)n1`, the fluorescence (KMESF) was 28 (inactive). For `O=C(Cc1ccc(-c2ccccc2)cc1)NC(c1ccccc1)c1ccccc1`, the fluorescence (KMESF) was 10 (inactive). With `O=C(/C=C/c1ccc(F)cc1)NC(=S)NNC(=O)c1cccnc1` the fluorescence (KMESF) was 7 (inactive). For `Cc1ncc(CC(=O)n2cc(C(=O)c3cc(Cl)ccc3O)cn2)s1`, the fluorescence (KMESF) was 256 (active). With `NC(=O)c1ccc(N2CCOCC2)nc1` the fluorescence (KMESF) was 10 (inactive). In the case of `COC(=O)Cc1c(O)ccn(Cc2cccc(C(F)(F)F)c2)c1=O`, the fluorescence (KMESF) was 11 (inactive). With `Cc1ccc(C)c(-n2ccnc2SCC(N)=O)c1` the fluorescence (KMESF) was 20 (inactive). For `O=C(c1ccc(OC2CCN(C(=O)c3cccnc3)CC2)cc1)N1CCCCCC1`, the fluorescence (KMESF) was 11 (inactive). With `COc1cccc(Cn2cnc3c([N+](=O)[O-])c(C)c(C)cc32)c1` the fluorescence (KMESF) was 19 (inactive). For `CCCCN1C(=O)/C(=C(/C#N)C(N)=O)c2ccccc21`, the fluorescence (KMESF) was 16 (inactive). With `Nc1nc(SCC(=O)NN(c2ccccc2)c2ccccc2)n[nH]1` the fluorescence (KMESF) was 7 (inactive). For `O=C(NCc1cccs1)C(=O)NCC1OCCCN1S(=O)(=O)c1ccc(F)cc1` (stereo not given), the fluorescence (KMESF) was 10 (inactive). For `CCCCNC(=O)CSc1nc2ccc(NC(=O)CSc3nnc(N)s3)cc2s1`, the fluorescence (KMESF) was 17 (inactive). In the case of `O=C(NCc1cccnc1)c1nc(-c2cccs2)no1`, the fluorescence (KMESF) was 15 (inactive). In the case of `CCOC(=O)CSc1nc2c(sc(=S)n2CCc2ccccc2)c(=O)n1Cc1ccco1`, the fluorescence (KMESF) was 11 (inactive).
